Compound activity from PubChem.
Shown are actives, neighbours in structure and some others; about 19% of the full set was active somewhere.
MCF10A rereplic – induces DNA re-replication in MCF 10a normal breast cells. Potency, µM (highest dose often 46.1 µM), inactives show top-dose activity, positive = re-replication, most hits filed as activators. MCF 10A DNA re-replication, Hoechst nuclear intensity, 48 h. AID 624296. hit rate 2.9% among 350,000; further: potency means the concentration at half of the fitted maximal effect; % of control where 0% means no effect; nearly all actives have a fitted effect of over 50% in size
SW480 rerep – induces DNA re-replication in SW480 colon adenocarcinoma cells; SW480 DNA re-replication, Hoechst DNA content imaging, 48 h; Potency, µM (series often up to 46.1 µM), for the others: at the top dose re-replication activation, usual class: activators; hit rate 1.8% among 340,000; further: potency means the concentration at half of the fitted maximal effect; % of control where 0% means no effect; nearly all actives have a fitted effect of over 55% in size
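Per well, 250 cells were exposed to pinned compound for 48 hr. Nuclear DNA was visualised with Hoechst (40 min, 37 C) and total object intensity recorded by fluorescence scanning.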
DT40 TDP1 no CPT – qHTS for Inhibitors of human tyrosyl-DNA phosphodiesterase 1 (TDP1): qHTS in cells in absence of CPT. DT40 Tdp1-/- hTDP1 cells, no CPT, ATP luminescence, 48 h. Potency, µM (series often up to 46.2 µM), without a hit: at the highest dose activity change, negative = growth inhibition, most hits filed as inhibitors. hit rate 15% among 420,000; further: potency means the concentration at half of the fitted maximal effect; on the % scale 0 is the no-effect control and ±100 the full control effect; nearly all actives have a fitted effect of over 55% in size
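Growth kinetics read by CellTiter-Glo luminescence after ≥48 hr at 37 °C. Cells: DT40 Tdp1-/- stably carrying human TDP1, 400 per well, compound exposure in the absence of CPT (DMSO vehicle).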
TDP1 cell CPT – DT40-hTDP1 cell growth loss with CPT; hit rate 12% among 420,000; chicken DT40 Tdp1-/-;hTDP1 cells + 20 nM CPT, ATP luminescence, 48 h; Potency, µM (series often up to 46.2 µM), inactives show at the highest dose activity change, negative = growth inhibition, most hits filed as inhibitors; further: potency means the concentration at half of the fitted maximal effect; on the % scale 0 is the no-effect control and ±100 the full control effect; nearly all actives have a fitted effect of over 55% in size
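Cell growth measured by CellTiter-Glo luminescence after a minimum 48 h, 37 C compound exposure with 20 nM CPT in Tdp1-knockout DT40 cells stably expressing hTDP1, seeded 400/well; qHTS titration format.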
BCR signal inh – inhibitors of chronic active B-cell receptor signaling; ABC-DLBCL IkBa-CBG/CBR reporter, luminescence ratio, 4 h; Potency, µM (highest dose often 46.1 µM), without a hit: at the top dose activity change, negative = inhibition, hits mostly inhibitors; hit rate 0.05% among 340,000; AID 493014; active means well fitted inhibition curve with a large enough effect in the signal ratio, with a control signal flat, not every such curve was filed as active; inconclusive means small, poorly fitted or top-dose-only effect, or effect the other way, or a change in a side signal; the % refers to the signal ratio;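 further: potency means the concentration at half of the fitted maximal effect; plate controls were basal doxycycline-induced cells for no effect and cells given 10 µM MG132 for full effect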
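Doxycycline induced both beetle luciferases in TMD8 lymphoma cells; IKK-driven degradation limits the IkappaBalpha-fused green signal, while red luminescence normalises for cell number and nonspecific effects. Compounds tested up to 46 uM, 4 hrs.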
IL-1B inflam inh – inhibitors of inflammasome signaling (IL-1 beta secretion); activity change, % at 57.5 µM; hit rate 4.7% among 360,000; AID 743279; THP-1 LPS/ATP IL-1B secretion, AlphaLISA, 16 h; stronger effect = lower value; in the data active means activity change below about -50%; inconclusive means mostly about -30% to -49%; further: on the % scale 0 is the no-effect control and ±100 the full control effect
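THP-1 cells pretreated 1 hr with compounds (up to 57.5 uM final), then stimulated with LPS (250 ng/mL final) plus ATP (1.25 mM final); secreted IL-1B measured by AlphaLISA after 16 hr, decreased signal indicating inhibition.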
* marks the source's active call; other numbers are inactive results; ? = inconclusive; . = no result given; [ ] = another dose, or the depositor's remark. Unless noted, the call rests on the fitted dose curve; in most records, active means well fitted curve in the direction sought with a large enough effect; inconclusive means small, poorly fitted or top-dose-only effect, or another doubt; inactive means no such curve, though single readings can be large; an effect the other way counts as inactive or inconclusive.

SMILES	MCF10A rereplic	SW480 rerep	DT40 TDP1 no CPT	TDP1 cell CPT	BCR signal inh	IL-1B inflam inh
COc1ccc(OCC(O)COc2ccc(OC)cc2)cc1	-7%	-7%	?	-21%	-2%	-14
Cc1ccc(S(=O)(=O)N2CCCCC2)cc1NC(=O)CSCC(=O)O	5%	-1%	-12%	16%	5%	8
Brc1ccc2c(c1)-c1ccccc1C1=NCCN12	.	.	0.82µM*	1.5µM*	.	-104*
COc1cc(-c2n[nH]c(=S)n2/N=C/c2cccn2C)cc(OC)c1OC	-1%	12%	18µM*	?	-11%	45
COc1ccccc1S(=O)(=O)N1CCN(c2nc(-c3cccs3)nc3ccccc23)CC1	.	.	7.9µM*	10µM*	.	.
O=C(Nc1cccc2c1CCCC2)C1CCN(c2nnnn2-c2ccccc2)CC1	71%[0.0737 µM]	-3%	16µM*	?	?	13
CCOc1ccc(Nc2nc(C)c(NC(=O)c3ccc(C)cc3)c(Nc3ccc(OCC)cc3)n2)cc1	.	.	2.6µM*	1.3µM*	.	.
COC(=O)CN1C(=O)c2cccc3cccc1c23	8%	-1%	13%	12%	-2%	6
COc1cccc(N2CCN(S(=O)(=O)c3ccc(-c4ccno4)cc3OC)CC2)c1	.	.	?	?	-1%	.
O=C1C(=O)N(Cc2ccccc2)C(=O)N1CCOc1ccccc1	13µM*	?	?	?	14%	30
Fc1cccc(Cl)c1Cn1nnc2c(NCc3ccncc3)ncnc21	?	-6%	?	23µM*	11%	18
O=C(C#Cc1ccccc1)Nc1cccc(F)c1	?	?	5.8µM*	4.1µM*	?	-106*
CCOC(=O)NN=C1c2ccccc2-c2ccccc21	1%	1%	?	?	-1%	-3
CCOc1cc(NC(=O)c2ccco2)c(OCC)cc1NC(=O)c1ccco1	?	-2%	2.9µM*	-20%	0%	17
Fc1ccccc1SCc1nnc(-c2ccccc2Br)o1	3%[9.22 µM]	1%	26µM*	5.8µM*	?	-18
O=C(NCCN1CCOCC1)/C(=C/c1ccc(Cl)cc1)NC(=O)c1ccccc1	-1%	2%	6%	5%	-2%	?
O=C1CC/C=C\C[C@@H](CC(=O)N(CCO)Cc2ccccc2)C(=O)N2CCC[C@H]2CO1	-3%	-12%	-14%	6%	0%	12
COCc1ccc(CN2CCCC(C(=O)Nc3ccc(-c4cscn4)cc3)C2)o1 (centres undefined)	10%	-8%	-9%	-4%	?	13
CCOc1ccccc1CN1CCCC(c2nc(C)ncc2-c2ccc(F)cc2)C1 (centres undefined)	.	.	18µM*	?	.	.
CCc1ccc(-c2nc(CN3CCCC(C(=O)N4CCN(c5cc(Cl)ccc5C)CC4)C3)c(C)o2)cc1 (centres undefined)	.	.	3.3µM*	6.5µM*	.	.
Cc1ccc2oc(=O)n(CCOc3ccccc3Cl)c2c1	?	5%	-29%	?	-11%	-2
O=C(NC12CC3CC(CC(C3)C1)C2)N1CCN(S(=O)(=O)c2ccc(Cl)cc2)CC1	?	-1%	23µM*	18µM*	1%	-3
